About 220 (0.56%) of roughly 39,000 compounds showed activity. For the sample, actives were picked, then their nearest neighbours and some compounds at random. A number with no mark means an inactive call.
Each molecule was assayed on Escherichia coli K-12 BW25113 (assay: relative growth (OD600 normalised to plate interquartile mean) (fraction); higher = less growth inhibition, active = 0.2 or less). Settings: 50 µM; LB; incubation time: overnight (16-24 h).
`C[C@H]1CC/C=C\[C@H]2O[C@@]34C=CCN(c5ccc6ccccc6c5)C(=O)[C@H]3N(CCO)C(=O)[C@@H]4[C@@H]2C(=O)O1` gave a relative growth of 0.983. `CC(C)NC(=O)Nc1ccc2c(c1)C(=O)N([C@H](C)CO)C[C@H](C)[C@@H](CN(C)CC1CCCCC1)OCCCC[C@@H](C)O2` was tested, and the relative growth was 0.975. `CO/N=C(\C(=O)N[C@@H]1C(=O)N2C(C(=O)O)=C(C)CS[C@H]12)c1csc(N)n1` was tested, and the relative growth was 0.0368 (active). `C[C@@H]1CN([C@H](C)CO)C(=O)c2cc(NC(=O)Cn3cnnn3)ccc2O[C@@H]1CN(C)Cc1ccncc1` was tested, and the relative growth was 1.01. `Cc1nnsc1-c1onc(C)c1C(N)=O` gave a relative growth of 0.866. For `Cc1cc(O)c(C=O)c(O)c1C(=O)O`, the relative growth was 1.07. `Cl.Nc1ccn(C2OC(CO)C(O)C2(F)F)c(=O)n1` (stereo unspecified) showed a relative growth of 1.09. In the case of `C[C@H](CO)N1C[C@H](C)[C@@H](CN(C)Cc2ccc3c(c2)OCO3)Oc2c(NC(=O)c3cnccn3)cccc2C1=O`, the relative growth is reported as 0.969. `CC1(C)SC2C(NC(=O)C(C(=O)[O-])c3ccccc3)C(=O)N2C1C(=O)[O-].[Na+].[Na+]` (stereo unspecified) was tested, and the relative growth was 1.1. `O=C(NCc1ccccc1)[C@@H]1c2ccccc2C(=O)N(Cc2ccccc2C(F)(F)F)[C@H]1c1ccc(CO)cc1` gave a relative growth of 1. In the case of `CC1CN(c2c(F)c(F)c3c(=O)c(C(=O)O)cn(C4CC4)c3c2F)CC(C)N1` (stereo unspecified), the relative growth is reported as 0.0486 (active). With `O=C(CN1CCOCC1)NCC[C@H]1CC[C@@H](NC(=O)Nc2ccccc2)[C@@H](CO)O1` the relative growth was 1.01. In the case of `COCC#Cc1cnc2c(c1)C(=O)N([C@H](C)CO)C[C@H](C)[C@@H](CN(C)S(=O)(=O)c1ccccc1)O2`, the relative growth is reported as 1. With `CN(C)c1ccc(O)c2c1C[C@@H]1C[C@@H]3[C@@H](N(C)C)C(=O)C(C(N)=O)=C(O)[C@]3(O)C(=O)[C@H]1C2=O` the relative growth was 0.0589 (active). `O=C1OC(=O)[C@H]2[C@@H]1[C@H]1CC[C@H]2O1` was tested, and the relative growth was 0.16 (active). `C=CC1=C(C(=O)O)N2C(=O)C(NC(=O)C(=NOCC(=O)O)c3csc(N)n3)C2SC1` (stereo unspecified) showed a relative growth of 1.01. For `Cc1noc(C)c1NC(=O)N(C)C[C@H]1Oc2ccc(NC(=O)Nc3ccc(C(F)(F)F)cc3)cc2CC(=O)N([C@H](C)CO)C[C@H]1C`, the relative growth was 0.935. With `COC(=O)N/N=C/c1c[n+]([O-])c2ccccc2[n+]1[O-]` the relative growth was 0.0462 (active). In the case of `NCC1CCN(Cc2ccccc2)CC1`, the relative growth is reported as 1.02. For `C[C@@H]1CN([C@@H](C)CO)C(=O)c2cc(NC(=O)C3CCCCC3)ccc2O[C@@H](C)CCCCO[C@H]1CN(C)Cc1ccc(C(=O)O)cc1`, the relative growth was 0.977. Work on `CC(=O)N1CCN(C(=O)C(=O)NC[C@H](c2ccc(N(C)C)cc2)N2CCOCC2)CC1` yielded a relative growth of 0.989. `Cc1noc(C)c1NC(=O)N(C)C[C@@H]1Oc2c(NC(=O)Nc3ccc(C(F)(F)F)cc3)cccc2C(=O)N([C@@H](C)CO)C[C@@H]1C` showed a relative growth of 0.943. For `CN(C)C1C(O)=C(C(N)=O)C(=O)C2(O)C(O)=C3C(=O)c4c(O)ccc(Cl)c4C(C)(O)C3CC12.Cl` (stereo unspecified), the relative growth was 0.0595 (active). In the case of `C=C1c2cccc(O)c2C(=O)[C@@H]2C(=O)[C@]3(O)C(=O)[C@@H](C(N)=O)C(=O)[C@@H](N(C)C)[C@@H]3[C@@H](O)[C@H]12`, the relative growth is reported as 0.0752 (active). `Cc1noc(C)c1S(=O)(=O)N(C)C[C@H]1Oc2c(NC(=O)C3CCCCC3)cccc2C(=O)N([C@@H](C)CO)C[C@H]1C` gave a relative growth of 1.01. With `O=C(NCO)c1ccc([N+](=O)[O-])cc1` the relative growth was 1.02. `CC(C)NC(=O)Nc1ccc2c(c1)C(=O)N([C@H](C)CO)C[C@@H](C)[C@H](CN(C)S(=O)(=O)c1ccc(Cl)cc1)O2` was tested, and the relative growth was 1.03. In the case of `CN(C)CCN1CCc2ncc(Cn3cncn3)n2CC1`, the relative growth is reported as 0.99. With `CNC[C@H]1Oc2ccc(NC(=O)CCN3CCOCC3)cc2CC(=O)N([C@@H](C)CO)C[C@@H]1C` the relative growth was 0.977. In the case of `CCCCCCO[C@@H](C)c1cccc(-c2csc(NC(=O)c3cc(Cl)c(/C=C(\C)C(=O)O)c(Cl)c3)n2)c1OC`, the relative growth is reported as 0.777. `O=c1[nH]cc(F)c(=O)[nH]1` was tested, and the relative growth was 0.196 (active). Molecule `C[C@H](CO)N1C[C@H](C)[C@H](CN(C)C(=O)Nc2ccc(C(F)(F)F)cc2)Oc2ccc(NC(=O)CCCCCC(=O)Nc3ccccc3N)cc2C1=O` has a relative growth of 0.925. `CCNC(=O)C[C@@H]1CC[C@H]2[C@H](COc3ccc(NS(=O)(=O)c4ccccc4C)cc3C(=O)N2C)O1` was tested, and the relative growth was 0.981. `Cc1noc(C)c1S(=O)(=O)N(C)C[C@@H]1Oc2ccc(NC(=O)Cc3cn(C)c4ccccc34)cc2CC(=O)N([C@H](C)CO)C[C@@H]1C` was tested, and the relative growth was 1.01. Work on `COC[C@H](C)N1C[C@H](C)[C@@H](CN(C)Cc2ccc(Oc3ccccc3)cc2)Oc2c(NC(=O)c3ccncc3)cccc2C1=O` yielded a relative growth of 1. Work on `Cc1cccc(NC(=O)Nc2ccc3c(c2)C(=O)N(C)[C@@H]2CC[C@@H](CC(=O)NCc4ccccc4Cl)O[C@@H]2CO3)c1` yielded a relative growth of 0.998. `COc1ccc(NC(=O)Nc2ccc3c(c2)C(=O)N([C@@H](C)CO)C[C@H](C)[C@H](CN(C)C(=O)Nc2ccc4c(c2)OCO4)OCCCC[C@@H](C)O3)cc1` gave a relative growth of 1.04. In the case of `C[C@H](CCC(=O)NCCS(=O)(=O)O)[C@H]1CC[C@H]2[C@@H]3[C@H](O)C[C@@H]4C[C@H](O)CC[C@]4(C)[C@H]3C[C@H](O)[C@]12C`, the relative growth is reported as 1.01. With `Cc1noc(C)c1NC(=O)N(C)C[C@H]1Oc2ccc(NS(=O)(=O)c3c(C)noc3C)cc2CC(=O)N([C@@H](C)CO)C[C@@H]1C` the relative growth was 0.985. Work on `C[C@H]1CN([C@@H](C)CO)C(=O)c2cc(NC(=O)CCCCCC(=O)Nc3ccccc3N)ccc2O[C@H]1CN(C)S(=O)(=O)c1cn(C)cn1` yielded a relative growth of 1.01. `C[C@H]1CN([C@@H](C)CO)C(=O)Cc2cc(NC(=O)Nc3ccc(C(F)(F)F)cc3)ccc2O[C@@H]1CN(C)C(=O)Nc1ccc(F)cc1` gave a relative growth of 1.01. With `C[C@H]1CN([C@@H](C)CO)C(=O)Cc2cc(NC(=O)Cc3ccccc3)ccc2O[C@@H]1CN(C)S(=O)(=O)c1ccccc1` the relative growth was 0.993. For `O=C1NCCN1c1ncc([N+](=O)[O-])s1`, the relative growth was 0.0407 (active). `O=C(NN=Cc1ccc([N+](=O)[O-])o1)c1ccc(O)cc1` was tested, and the relative growth was 0.973. In the case of `COCCNC(=O)C[C@H]1CC[C@H]2[C@@H](COC[C@@H](O)CN2C(=O)Nc2ccccc2OC)O1`, the relative growth is reported as 0.949. `Cc1noc(C)c1S(=O)(=O)Nc1cccc2c1O[C@@H](CN(C)Cc1ccccc1)[C@@H](C)CN([C@@H](C)CO)C2=O` gave a relative growth of 1.01. `Cc1noc(C)c1NC(=O)N(C)C[C@H]1OCCCC[C@@H](C)Oc2ccc(NS(=O)(=O)c3ccccc3)cc2C(=O)N([C@@H](C)CO)C[C@H]1C` was tested, and the relative growth was 1.01. With `O=c1[nH]c(=O)n([C@H]2C[C@H](O)[C@@H](CO)O2)cc1CO` the relative growth was 1.04. `Cc1noc(C)c1NC(=O)N(C)C[C@@H]1Oc2c(NC(=O)c3ccncc3)cccc2C(=O)N([C@H](C)CO)C[C@@H]1C` was tested, and the relative growth was 1. `C[C@H]1CN([C@@H](C)CO)C(=O)Cc2cc(NC(=O)NC3CCCCC3)ccc2O[C@H]1CN(C)Cc1ccc(Oc2ccccc2)cc1` showed a relative growth of 1.03. In the case of `COC1(NC(=O)C2SC(=C(C(N)=O)C(=O)O)S2)C(=O)N2C(C(=O)O)=C(CSc3nnnn3C)CSC21` (stereo unspecified), the relative growth is reported as 0.0448 (active). For `Cn1nnnc1SCC1=C(C(=O)[O-])N2C(=O)C(NC(=O)C(O)c3ccccc3)C2SC1.[Na+]` (stereo unspecified), the relative growth was 0.0463 (active). With `CCCC[P+](CCCC)(CCCC)Cc1ccc(NC(=O)[C@H](Cc2ccc3ccccc3c2)N/C(=N/C2CCCCC2)NC2CCCCC2)cc1` the relative growth was 0.0326 (active). With `CON=C(C(=O)NC1C(=O)N2C(C(=O)[O-])=C(COC(C)=O)CSC12)c1csc(N)n1.[Na+]` (stereo unspecified) the relative growth was 0.0428 (active). `C[C@@H]1CN([C@@H](C)CO)C(=O)c2cccc(NC(=O)C3CCOCC3)c2O[C@@H]1CN(C)C(=O)Nc1ccc2c(c1)OCO2` showed a relative growth of 1.01. In the case of `Nc1ncccc1O`, the relative growth is reported as 1.03. `Cc1[nH]c(=O)c(C(=O)O)c2c1CCC2` showed a relative growth of 0.994. `CO/N=C(\C(=O)N[C@@H]1C(=O)N2C(C(=O)O)=C(CSC(=O)c3ccco3)CS[C@H]12)c1csc(N)n1` was tested, and the relative growth was 0.0342 (active). For `CC(=O)N[C@H]1CC[C@@H](CCNC(=O)C2CC2)O[C@H]1CO`, the relative growth was 0.943. With `CO[C@H]1C[C@@H]2CC[C@@H](C)[C@@](O)(O2)C(=O)C(=O)N2CCCC[C@H]2C(=O)O[C@H]([C@H](C)C[C@@H]2CC[C@@H](OP(C)(C)=O)[C@H](OC)C2)CC(=O)[C@H](C)/C=C(\C)[C@@H](O)[C@@H](OC)C(=O)[C@H](C)C[C@H](C)/C=C/C=C\C=C\1C` the relative growth was 0.837. In the case of `Cc1nn(C)cc1NC(=O)C[C@@H]1CC[C@@H]2[C@H](COc3ccc(NC(=O)C4CCOCC4)cc3C(=O)N2C)O1`, the relative growth is reported as 0.986.

Reference: the supplement of paper PMC9446081
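Note: Wild-type cells incubated without shaking, value is the mean of two biological replicates.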
